Screening results: PubChem, National Center for Advancing Translational Sciences (NCATS)
A selection: hits, their analogues and other compounds. The true share with any hit is near 19%.
HepG2 viability: HepG2 cytotoxicity, counter-screen for TGF-b inhibitors; 410,000 compounds, 0.76% hits; Potency, µM (series often up to 46.1 µM), without a hit: top-dose activity change, negative = cytotoxicity, hits mostly cytotoxic; HepG2 CAGA-GFP viability, ATP luminescence, 18 h; AID 588856; note: potency is the fitted concentration of half-maximal effect
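CellTiter-Glo luminescence gave cytotoxicity after 18 hours at 37 degrees C. The cells were HepG2 CAGA-GFP in 1% FBS DMEM, stimulated with 500 pg/mL TGF-beta after compound addition. %Activity was normalised to no-cell wells (complete cell-killing) and DMSO (no toxicity), and curves were fitted and classified.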
DT40 TDP1 no CPT: qHTS for Inhibitors of human tyrosyl-DNA phosphodiesterase 1 (TDP1): qHTS in cells in absence of CPT; AID 686978, 2013; DT40 Tdp1-/- hTDP1 cells, no CPT, ATP luminescence, 48 h; Potency, µM (highest dose often 46.2 µM), for inactives: at the top dose activity change, negative = growth inhibition, usual class: inhibitors; 420,000 compounds, 15% hits; note: potency is the fitted concentration of half-maximal effect; % is set by controls: 0 for no effect and ±100 for the full control effect; nearly all actives have a fitted effect of over 55% in size
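Growth kinetics read by CellTiter-Glo luminescence after ≥48 hr at 37 °C. Cells: DT40 Tdp1-/- stably carrying human TDP1, 400 per well, compound exposure in the absence of CPT (DMSO vehicle).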
S-ASM inh: human S-ASM enzyme inhibition | placental ASM, HMU-PC fluorogenic substrate, 60 min | Potency, µM (series often up to 57.5 µM), for the others: at the top dose activity change, negative = inhibition, usual class: inhibitors | P17405 | 340,000 compounds, 0.006% hits | AID 504937; note: potency is the fitted concentration of half-maximal effect
Target sequence (P17405 47-631 limits assumed): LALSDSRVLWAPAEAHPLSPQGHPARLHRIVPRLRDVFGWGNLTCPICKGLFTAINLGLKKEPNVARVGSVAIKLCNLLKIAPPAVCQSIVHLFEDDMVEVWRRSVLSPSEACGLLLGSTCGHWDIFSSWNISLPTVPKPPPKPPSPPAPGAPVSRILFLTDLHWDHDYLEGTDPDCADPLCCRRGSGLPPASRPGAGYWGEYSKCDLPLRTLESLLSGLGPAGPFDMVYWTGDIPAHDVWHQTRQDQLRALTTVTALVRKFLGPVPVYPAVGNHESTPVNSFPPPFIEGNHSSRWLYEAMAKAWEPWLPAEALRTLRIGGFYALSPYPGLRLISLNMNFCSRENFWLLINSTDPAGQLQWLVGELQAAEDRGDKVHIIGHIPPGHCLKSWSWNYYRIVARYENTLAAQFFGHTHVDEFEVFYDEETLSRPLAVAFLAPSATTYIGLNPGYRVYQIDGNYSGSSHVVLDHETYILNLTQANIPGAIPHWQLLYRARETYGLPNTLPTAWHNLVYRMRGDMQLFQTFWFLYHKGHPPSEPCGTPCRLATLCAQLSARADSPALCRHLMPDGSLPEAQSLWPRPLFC
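Human placenta-derived ASM preincubated with compound 10 min at room temperature, then reacted with 9 uM (final) fluorogenic HMU-PC substrate for 60 min at 37 C. Stop solution raises pH to 10; fluorescence read at Ex 386/Em 447 nm.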
IL-1B inflam inh: inhibitors of inflammasome signaling (IL-1 beta secretion); 360,000 compounds, 4.7% hits; THP-1 LPS/ATP IL-1B secretion, AlphaLISA, 16 h; stronger effect = lower value; activity change, % at 57.5 µM; AID 743279; in the data active = activity change below about -50%; inconclusive = mostly about -30% to -49%; note: % is set by controls: 0 for no effect and ±100 for the full control effect
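Secreted IL-1B measured by AlphaLISA bead assay after 16 h compound exposure of THP-1 cells; compounds (final up to 57.5 uM) added 1 h before LPS (250 ng/mL) and ATP (1.25 mM) stimulation; lower signal means less secretion.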
TGFb SMAD3 inh: TGF-b pathway inhibition. 410,000 compounds, 1.2% hits. HepG2 CAGA-GFP TGF-b/SMAD3 reporter, GFP fluorescence, 18 h; TGF-beta stimulated, 500 pg/mL final. Potency, µM (highest dose often 46.1 µM), inactives show top-dose activity, negative = inhibition, hits mostly inhibitors. AID 588855; note: potency is the fitted concentration of half-maximal effect; % is set by controls: 0 for no effect and ±100 for the full control effect; nearly all actives have a fitted effect of over 65% in size
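First, reporter cells (HEPG2 CAGA-GFP) rested 2 h at 37 degrees C. Next, compounds were pinned in and TGF-beta added to 500 pg/mL final. After 18 h, GFP was imaged per cell and summed per well.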
TDP1 cell CPT: growth inhibition of DT40 Tdp1-/-;hTDP1 cells with camptothecin (screen for TDP1 inhibitors). chicken DT40 Tdp1-/-;hTDP1 cells + 20 nM CPT, ATP luminescence, 48 h. Potency, µM (highest dose often 46.2 µM), without a hit: at the highest dose activity change, negative = growth inhibition, hits mostly inhibitors. 420,000 compounds, 12% hits. AID 686979; note: potency is the fitted concentration of half-maximal effect; % is set by controls: 0 for no effect and ±100 for the full control effect; nearly all actives have a fitted effect of over 55% in size
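Cell growth measured by CellTiter-Glo luminescence after a minimum 48 h, 37 C compound exposure with 20 nM CPT in Tdp1-knockout DT40 cells stably expressing hTDP1, seeded 400/well; qHTS titration format.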
* hit, by the source's call; i = inactive; ? = inconclusive; nt = no result shown. Unless noted, calls come from the whole dose curve; as a rule, active = well fitted curve in the direction sought with a large enough effect; inconclusive = small, poorly fitted or top-dose-only effect, or another doubt; inactive = no such curve, though single readings can be large; an effect the other way counts as inactive or inconclusive.

SMILES | HepG2 viability | DT40 TDP1 no CPT | S-ASM inh | IL-1B inflam inh | TGFb SMAD3 inh | TDP1 cell CPT
CN(Cc1ccc(F)cc1)C(=O)C(c1ccccc1)c1ccccc1 | -6% | ? | 2% | ? | -7% | -27%
Cc1ccccc1C(=O)NCc1nc2cccnc2n1Cc1ccccc1 | -10% | ? | nt | nt | 3% | ?
COc1ccc(C2(C)C(C#N)C(=O)NC(=O)C2C#N)cc1 (stereo unspecified) | -4% | 2.3µM* | 3% | 24 | -6% | -58%
O=C(Nc1nccs1)c1cc2sccc2n1Cc1ccc(F)cc1 | -23% | -10% | 4% | 5 | -23% | ?
CN(C)CCCN(C(=O)COc1ccccc1)c1nc2cc3c(cc2s1)OCO3 | 20% | -29% | -2% | i | 4% | 9%
CCN(CC)c1cc(C)c(C#N)c2nc3ccccc3n12 | 1% | ? | i | 30 | 7% | 2%
CCCCCCCCN1C(=O)[C@H](CC(=O)N2CCCC2)C[C@@]2(C(=O)OCC)CCCC=C12 | nt | 8.2µM* | nt | ? | nt | 8.2µM*
Cc1ccc(S(=O)(=O)N2CCN(C(=O)c3ccc4c(c3)OCO4)CC2)cc1 | -6% | -23% | 5% | -12 | 0% | ?
O=C(C1COc2ccccc2O1)N1CCN(c2nc3c(F)cc(F)cc3s2)CC1 (stereo unspecified) | 0% | 15µM* | -15% | -23 | ? | 21µM*
CS(=O)(=O)N1CCN(C(=O)c2cc(-c3ccncc3)nc3ccc(Cl)cc23)CC1 | -3% | ? | 0% | -9 | 25% | -13%
Cc1ccc(CNC(=O)CCC(=O)Nc2nnc(C)s2)cc1 | 14% | 0% | 4% | 14 | 6% | 24%
O=C1c2ccccc2C(Nc2ccc(S(=O)(=O)N3CCCCCC3)cc2)N1Cc1ccco1 (stereo unspecified) | -17% | 16µM* | 0% | -4 | -24% | 21µM*
CCN(CC)C(=O)c1cccc(-c2csc(C(C)(O)c3cccc(F)c3)n2)c1 (stereo unspecified) | -19% | 23µM* | nt | -23 | ? | 18µM*
CC(C)(C)OC(=O)N1CC23CC(c4ccc(F)cc4)C(CC2S1(=O)=O)O3 (stereo unspecified) | 0% | nt | nt | nt | -5% | nt
CC(C)(CO)NCc1c(OCc2ccc(Cl)cc2)ccc2ccccc12 | -58% | ? | -1% | -106* | ? | ?
Cc1ccc(NC(=O)c2cnc(SCC(=O)N3CCCc4ccccc43)n(C)c2=O)cc1 | -11% | -15% | nt | nt | -4% | ?
CCOC(=O)c1cn2nc(Oc3cccc(C(F)(F)F)c3)ccc2n1 | -32% | ? | -3% | nt | -6% | 0%
CC(C)(C)[C@@H]1C=C(C(=O)Nc2ccccc2)O[C@H](OCc2ccc(CO)cc2)C1 | -12% | 21µM* | -3% | ? | ? | 23µM*
COCCCNc1c2c(nc3nnnn13)CCCC2 | 32% | -18% | 5% | 3 | -5% | 16%
CSc1ccccc1C(=O)Nc1ccccc1C(=O)NC(C)C | 4% | ? | -3% | 1 | 0% | 23µM*
COc1ccc(Nc2nc(-c3sc(C)nc3C)cs2)c(OC)c1 | 3% | 8.2µM* | -12% | -14 | 14% | 6.5µM*
COc1ccc(-n2nnnc2C(c2cccc3ccccc23)N2CCN(C/C=C/c3ccccc3)CC2)cc1 (stereo unspecified) | -16% | 8.2µM* | nt | -19 | ? | 7.3µM*
O=C(Cn1[nH]c(=O)c2ccccc2c1=O)Nc1ccc2c(c1)CCC2 | -2% | -16% | -3% | 29 | 12% | -15%
Cc1ccn2cc(-c3cccc(NC(=O)c4cccs4)c3)nc2c1 | -24% | 21µM* | -2% | -99* | ? | ?
CCN(CC)CCNc1ccc(CO)c2sc3ccccc3c(=O)c12 | -15% | 1.2µM* | -13% | -105* | ? | 0.58µM*
SMILES | HepG2 viability | DT40 TDP1 no CPT | S-ASM inh | IL-1B inflam inh | TGFb SMAD3 inh | TDP1 cell CPT
Cc1nc2c(C(=O)NCCc3ccccc3)cnn2c(C)c1Cc1c(F)cccc1Cl | 0% | 16µM* | nt | nt | -2% | 15µM*
Cc1ccc(-c2cc(C(=O)NC3CCCCC3)no2)cc1 | 10% | -22% | -1% | -15 | 2% | 3%
CN(C)[C@@H](CO)c1nnc([C@H](CC(=O)O)NC(=O)C2CCNCC2)o1 | 10% | -1% | 2% | 2 | 13% | 4.6µM*
COc1ccc(CCNCc2ccc(OCc3ccccc3)cc2)cc1 | -101% | ? | -1% | -99* | ? | ?
COc1ccc(/C=N/OCC(=O)N2CC3(C)CC2CC(C)(C)C3)cc1 (stereo unspecified) | -12% | -14% | -3% | ? | -10% | -15%
COC(=O)CC1=NN(c2ccccc2)C(=O)/C1=C\c1ccc(OC)cc1 | -5% | ? | -4% | -23 | -7% | 21µM*
Clc1ccc(-c2noc(-c3cccnc3NCc3ccco3)n2)cc1 | 0% | 4% | nt | nt | -8% | 2%
CCN1C(=O)N[C@H](c2ccc(Br)cc2)C(C(=O)OC)=C1C | -2% | -16% | 0% | 7 | -1% | -5%
CCOC(=O)c1ccc(N=Cc2nc(-c3ccccc3)oc2OC(C)=O)cc1 | -40% | 6.5µM* | -6% | -17 | -9% | 9.2µM*
Cc1ccc(N2CCN(C(=O)c3cccn4c(=O)c5ccc(Cl)cc5nc34)CC2C)cc1 (stereo unspecified) | 1% | 2% | nt | nt | 4% | -27%
O=C(OC1Cc2c(O)cc(O)cc2OC1c1cc(O)c(O)c(O)c1-c1c(C2Oc3cc(O)cc(O)c3CC2O)cc(O)c(O)c1O)c1cc(O)c(O)c(O)c1 (stereo unspecified) | nt | -4% | nt | nt | nt | ?
CCOC(=O)C1=C(CS(=O)(=O)c2ccc(C(C)(C)C)cc2)NC(=O)NC1c1cccc(OC)c1 (stereo unspecified) | -53% | 16µM* | nt | nt | ? | 16µM*
CC(=O)N1CCN(CC(=O)Nc2ccccc2C(=O)Nc2ccccc2)CC1 | -12% | 4% | 0% | -24 | -3% | 0%
COc1ccc2[nH]c3c(c2c1)CCN1C(=O)N([C@@H](C)C(=O)NC2CC2)C(=O)[C@]31C | 38% | ? | 5% | 10 | 71% | -26%
CCCN1C(=O)/C(=C\C=C2/C=CN(CC)c3ccccc32)SC1=S | 1% | 10µM* | -9% | -12 | -4% | ?
